From PubChem BioAssay AID1159580 (chemical genetic matrix, 2015)
Several values for one entry are separate records, joined by “and”; a condition that tells them apart may be missing. Identical values can stand only once. Among all 5,500 compounds or so, about 2,000 (36%) were called active. Not shown: some 18% with an inconclusive outcome. This is one part of the list. A number with no mark means an inactive call. Cut-off read from the data, not from the text of the source: active = normalized growth mostly below about 0.91 (no sharp cut-off); inconclusive = no clear call, values can overlap the other calls; inactive = mostly above about 0.92.

Experiment: chemical genetic growth profiling, strain panel (AID 1159580);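 note: tested at 20 µM; growth read once vehicle control cultures reached saturation at 30 °C; 1 = growth at the plate median or of vehicle wells; lower values mean less growth of the strain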
Settings: S. cerevisiae deletion strains, growth OD

SMILES: CCCCCCOc1ccccc1C(N)=O
- normalized growth (locus YAL013W, strain DEP1, active compounds read low): 0.662 (active)
- normalized growth (locus YAL021C, strain ccr4, active compounds read low): 1.04
- normalized growth (locus YAL026C, strain drs2, active compounds read low): 0.75 (active)
- normalized growth (locus YAL030W, strain snc1, active compounds read low): 0.939
- normalized growth (locus YBL061C, strain skt5, active compounds read low): 0.893 (active)
- normalized growth (locus YBR009C, strain hhf1, active compounds read low): 0.862 (active)
- normalized growth (locus YBR021W, strain FUR4, active compounds read low): 0.84 (active)
- normalized growth (locus YBR023C, strain chs3, active compounds read low): 0.81 (active)
- normalized growth (locus YBR171W, strain sec66, active compounds read low): 0.857 (active)
- normalized growth (locus YBR229C, strain ROT2, active compounds read low): 0.86 (active)
- normalized growth (locus YBR231C, strain swc5, active compounds read low): 0.922
- normalized growth (locus YBR279W, strain paf1, active compounds read low): 0.934
- normalized growth (locus YCL011C, strain gbp2, active compounds read low): 0.897 (active)
- normalized growth (locus YCL016C, strain dcc1, active compounds read low): 0.874 (active)
- normalized growth (locus YCL029C, strain bik1, active compounds read low): 0.38 (active)
- normalized growth (locus YCL069W, strain vba3, active compounds read low): 0.849 (active)
- normalized growth (locus YCR088W, strain abp1, active compounds read low): 0.94
- normalized growth (locus YDL005C, strain med2, active compounds read low): 0.964
- normalized growth (locus YDL035C, strain GPR1, active compounds read low): 0.553 (active)
- normalized growth (locus YDL040C, strain nat1, active compounds read low): 0.948
- normalized growth (locus YDL074C, strain BRE1, active compounds read low): 0.443 (active)
- normalized growth (locus YDL101C, strain DUN1, active compounds read low): 0.505 (active)
- normalized growth (locus YDL134C, strain PPH21, active compounds read low): 0.513 (active)
- normalized growth (locus YDL185W, strain tfp1, active compounds read low): 0.636 (active)
- normalized growth (locus YDL192W, strain arf1, active compounds read low): 0.654 (active)
- normalized growth (locus YDR001C, strain nth1, active compounds read low): 0.949
- normalized growth (locus YDR069C, strain doa4, active compounds read low): 0.989
- normalized growth (locus YDR101C, strain arx1, active compounds read low): 0.655 (active)
- normalized growth (locus YDR137W, strain rgp1, active compounds read low): 1.39 [resistant] (active)
- normalized growth (locus YDR150W, strain NUM1, active compounds read low): 0.744 (active)
- normalized growth (locus YDR159W, strain sac3, active compounds read low): 0.784 (active)
- normalized growth (locus YDR162C, strain NBP2, active compounds read low): 0.338 (active)
- normalized growth (locus YDR195W, strain ref2): 1.05
- normalized growth (locus YDR297W, strain sur2, active compounds read low): 0.914 (active)
- normalized growth (locus YDR318W, strain mcm21, active compounds read low): 0.41 (active)
- normalized growth (locus YDR334W, strain swr1, active compounds read low): 0.959
- normalized growth (locus YDR335W, strain msn5, active compounds read low): 0.956
- normalized growth (locus YDR388W, active compounds read low): 0.71 (active)
- normalized growth (locus YDR392W, strain spt3, active compounds read low): 0.335 (active)
- normalized growth (locus YDR502C, strain sam2, active compounds read low): 0.546 (active)
- normalized growth (locus YEL003W, strain gim4, active compounds read low): 0.867 (active)
- normalized growth (locus YEL037C, strain rad23, active compounds read low): 0.943
- normalized growth (locus YEL061C, strain CIN8 (second series), active compounds read low): 0.935
- normalized growth (locus YEL061C, strain CIN8, active compounds read low): 0.449 (active)
- normalized growth (locus YER015W, strain faa2, active compounds read low): 0.892 (active)
- normalized growth (locus YER016W, strain bim1, active compounds read low): 0.928
- normalized growth (locus YER110C, active compounds read low): 0.544 (active)
- normalized growth (locus YER111C, strain swi4, active compounds read low): 0.941
- normalized growth (locus YER155C, strain BEM2 (second series), active compounds read low): 0.249 (active)
- normalized growth (locus YER155C, strain BEM2, active compounds read low): 0.304 (active)
- normalized growth (locus YER167W, strain BCK2, active compounds read low): 0.367 (active)
- normalized growth (locus YFR010W, strain ubp6, active compounds read low): 0.985
- normalized growth (locus YGL078C, strain dbp3, active compounds read low): 0.864 (active)
- normalized growth (locus YGL086W, strain mad1, active compounds read low): 0.439 (active)
- normalized growth (locus YGL167C, strain pmr1, active compounds read low): 0.92
- normalized growth (locus YGL173C, strain kem1, active compounds read low): 0.939
- normalized growth (locus YGL227W, strain vid30, active compounds read low): 0.947
- normalized growth (locus YGL240W, strain doc1, active compounds read low): 0.789 (active)
- normalized growth (locus YGL248W, strain PDE1, active compounds read low): 0.612 (active)
- normalized growth (locus YGL253W, strain hxk2, active compounds read low): 0.824 (active)
- normalized growth (locus YGR135W, strain pre9, active compounds read low): 0.533 (active)
- normalized growth (locus YGR229C, strain SMI1, active compounds read low): 0.144 (active)
- normalized growth (locus YGR252W, strain gcn5, active compounds read low): 0.446 (active)
- normalized growth (locus YHR013C, strain ard1, active compounds read low): 0.916
- normalized growth (locus YHR027C, strain rpn1, active compounds read low): 0.945
- normalized growth (locus YHR030C, strain SLT2, active compounds read low): 0.0615 (active) and 0.831 (active)
- normalized growth (locus YHR079C, strain IRE1 (second series), active compounds read low): 0.646 (active)
- normalized growth (locus YHR079C, strain IRE1, active compounds read low): 0.924
- normalized growth (locus YHR094C, strain hxt1, active compounds read low): 0.765 (active)
- normalized growth (locus YHR129C, strain ARP1, active compounds read low): 0.474 (active)
- normalized growth (locus YHR142W, strain chs7, active compounds read low): 0.692 (active)
- normalized growth (locus YHR200W, strain rpn10, active compounds read low): 0.804 (active)
- normalized growth (locus YIL066C, strain RNR3, active compounds read low): 0.188 (active)
- normalized growth (locus YIL073C, strain SPO22, active compounds read low): 0.535 (active)
- normalized growth (locus YIL125W, strain kgd1, active compounds read low): 0.796 (active)
- normalized growth (locus YIR030C, strain dcg1, active compounds read low): 0.615 (active)
- normalized growth (locus YJL092W, strain hpr5, active compounds read low): 0.919
- normalized growth (locus YJL095W, strain BCK1 (second series), active compounds read low): 0.704 (active)
- normalized growth (locus YJL095W, strain BCK1, active compounds read low): 0.0726 (active) and 0.863 (active)
- normalized growth (locus YJL115W, strain asf1, active compounds read low): 0.96
- normalized growth (locus YJL129C, strain trk1, active compounds read low): 0.755 (active)
- normalized growth (locus YJL134W, strain LCB3, active compounds read low): 0.868 (active)
- normalized growth (locus YJL154C, strain vps35, active compounds read low): 0.959
- normalized growth (locus YJL164C, strain tpk1, active compounds read low): 0.863 (active)
- normalized growth (locus YJL166W, strain qcr8, active compounds read low): 0.822 (active)
- normalized growth (locus YJL168C, strain set2, active compounds read low): 0.826 (active)
- normalized growth (locus YJL187C, strain SWE1 (second series), active compounds read low): 0.612 (active)
- normalized growth (locus YJL187C, strain SWE1, active compounds read low): 0.917 (active)
